This is part of a sample that, as a whole, favours compounds with a hit. Of some 83,000 tested, about 20% had one in any assay.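 48-hour exposure, single concentration, 96-well plates; percent growth endpoint where 0 means no net growth. Active: below 10.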 Values without a mark were called inactive. Calls of active or inactive are those of the source.
Legend:
Test in all cases: NCI-60 one-dose screen, 48 h (100 = growth as untreated, 0 = no growth, -100 = all killed)
Settings in all cases: 10 µM unless noted
SR leukemia = system: SR leukemia
RPMI-8226 leukemia = system: RPMI-8226 leukemia
OVCAR-8 ovarian = system: OVCAR-8 ovarian
OVCAR-5 ovarian = system: OVCAR-5 ovarian
OVCAR-4 ovarian = system: OVCAR-4 ovarian
SK-OV-3 ovarian = system: SK-OV-3 ovarian
HS 578T breast = system: HS 578T breast
NCI/ADR-RES ovarian = system: NCI/ADR-RES ovarian
IGROV1 ovarian = system: IGROV1 ovarian
OVCAR-3 ovarian = system: OVCAR-3 ovarian

| SMILES | growth (SR leukemia) | growth (RPMI-8226 leukemia) | growth (OVCAR-8 ovarian) | growth (OVCAR-5 ovarian) | growth (OVCAR-4 ovarian) | growth (SK-OV-3 ovarian) | growth (HS 578T breast) | growth (NCI/ADR-RES ovarian) | growth (IGROV1 ovarian) | growth (OVCAR-3 ovarian) |
| --- | --- | --- | --- | --- | --- | --- | --- | --- | --- | --- |
| CCc1cc(OC(=O)N2CCC(N3CCCCC3)CC2)ccc1Nc1cc(-c2ccc(-n3cccn3)cc2)[nH]n1 | -9.25% (active) | 20.9% | 86.2% | 87.4% | 85.3% | 85.9% | 66.8% | 82.5% | – | – |
| O=C(/C=C/Nc1ccc(S(=O)(=O)Nc2ncccn2)cc1)c1ccc(N=Cc2c(O)[nH]c3ccccc23)cc1 | 82.1% | 86.4% | 101% | 115% | 106% | – | 105% | 110% | 118% | 137% |
| Cn1cc(-c2nnc(N)nc2-c2c[nH]c3ccc(F)cc23)c2cc(Br)ccc21 | 4.93% (active) | 5.9% (active) | 34.4% | 68.3% | 50.1% | – | 7.85% (active) | 15.2% | 34.6% | 10.7% |
| C#CCOc1ccccc1/C=N/Nc1nc(-c2ccc(Cl)cc2)cs1 | 101% | 91.5% | 98.1% | 92.3% | 87.8% | – | 99.6% | – | 77.8% | 98.8% |
| O=C(CCCCCCN1CC(=O)N2[C@@H](c3cccs3)c3[nH]c4ccccc4c3C[C@H]2C1=O)NO | 35.6% | 55% | 61.7% | 70.4% | 95.6% | 101% | 81.1% | 90.4% | – | – |
| O=C(/C=C/c1csc(Br)n1)NO | 13.8% | 9.04% (active) | 22.3% | 10.7% | 65.1% | 38.2% | 44.3% | 1.04% (active) | – | – |
| COc1cc(NC(=O)Nc2cccc(-c3cc(=O)c4c(OC)c(OC)c(OC)cc4o3)c2)cc(OC)c1OC | 54.5% | 31.4% | 38.4% | 79.5% | 65.5% | – | 17.1% | 82.4% | 34.5% | 40.1% |
| COc1ccc(C2C(C#N)=C(/N=C/c3ccc(Cl)cc3)Oc3c2sc2c(C)cccc32)cc1 (centres undefined) | 16.5% | 22.6% | 23.4% | 34.9% | 76.5% | 42.8% | -4.66% (active) | 11.2% | – | – |
| C/C(=C(\c1ccc(O)cc1)c1ccc(OCCN2CCCCCC2)cc1)c1ccc(Cl)cc1 | -24.9% (active) | -2.67% (active) | -73.5% (active) | -56.3% (active) | -59.8% (active) | – | -46.2% (active) | -72.7% (active) | -65.1% (active) | -73.3% (active) |
| CS(=O)(=O)c1ccc(/C(=N/N=C(N)N)c2ccc(F)cc2)cc1 | 24.1% | 91.4% | 98.4% | 115% | 101% | – | 93.4% | 95.7% | 110% | 95.6% |
| O=C1/C(=C/c2cc(F)cc(F)c2)Cc2cc3c(cc21)OCO3 | 18.4% | 52.3% | 42.5% | 65.3% | 61.9% | – | 46.9% | 19.4% | 36.9% | – |
| COC(=O)N1CCN(CCNCc2ccc(NC(=O)c3ccc(C)c(C#Cc4cnc5cccnn45)c3)cc2C(F)(F)F)CC1 | -7.7% (active) | -6.11% (active) | 31.6% | 46.2% | 31.1% | – | -2.16% (active) | 6.71% (active) | 11.3% | 64.8% |
| CN1CCN(c2ccc(Nc3nc(NCCCNS(=O)(=O)c4cccc(F)c4)c4sccc4n3)cc2)CC1 | 9.04% (active) | 7.54% (active) | 50.2% | 73.4% | 18.3% | – | 50.4% | 70.8% | 68.9% | 9.74% (active) |
| O=C1CSC(c2cn(-c3ccccc3)nc2-c2ccc(Cl)cc2)N1c1ccccc1 (centres undefined) | 109% | 103% | 104% | 112% | 110% | – | 108% | – | 114% | 124% |
| COc1ccccc1/C=C1\Oc2ccc(O)c(O)c2C1=O | 99.6% | 93.5% | 94.1% | 105% | 84% | – | 87.9% | 98.5% | 98.7% | 102% |
| CN1CCC[C@]2(C)[C@H]3CC[C@@H]4[C@@H]5[C@H]6OC[C@@]5(CCC6(C)C)CC[C@@]4(C)[C@]3(C)CC[C@H]2C1(C)C | 5.47% (active) | 30.2% | 22.3% | 103% | 86.9% | 118% | 99% | 95.5% | – | – |
| COc1cc(C(=O)c2cc(C(C)=O)c3ccc(C)cn23)cc(OC)c1OC | 26.9% | 54.6% | 50.6% | 59.5% | 79.7% | – | 59% | 18.4% | 41.9% | 28% |
| O=C(CCCCCCNC(=O)C(O)(O)C(F)(F)F)Nc1ncc(-c2ccccc2)s1 | 10.9% | 14.6% | -2.23% (active) | -0.912% (active) | 18.9% | – | 0.452% (active) | 2.08% (active) | -23.5% (active) | -43% (active) |
| Oc1[nH]c2ccc(Cl)cc2c1N=Nc1nc(N=Nc2c(O)[nH]c3ccc(Cl)cc23)nc(N2CCCCC2)n1 | 24.5% | 57% | 25.9% | 38.2% | 42.2% | – | 36.2% | 101% | 22.9% | 76.9% |
| N#Cc1nc(-c2ccc(Cl)cc2)oc1N1CCC(S(=O)(=O)N2CCOCC2)CC1 | 88.6% | 105% | 101% | 102% | 100% | 119% | 105% | 100% | – | – |
| CCS(=O)(=O)Nc1ccc(C(=O)CC2(O)C(=O)Nc3ccccc32)cc1 (centres undefined) | 99.2% | 101% | 101% | – | 108% | 105% | 104% | 96.7% | 90% | – |
| Cc1ccc(N2CCN(C3=C(Cl)C(=O)c4ncccc4C3=O)CC2)cc1 | 4.58% (active) | 11.8% | 67.9% | – | 48.3% | 112% | 79.7% | 55.8% | 58.6% | – |
| N#Cc1c(-c2cccs2)cc(-c2cnccn2)nc1SCC(=O)N/N=C/c1ccncc1 | 93.6% | 103% | 103% | – | 111% | 109% | 109% | 108% | 104% | 117% |
| O=C(/C=C/c1ccc(F)cc1)Nc1cccc2cccnc12 | 103% | 94.2% | 106% | – | 93.3% | 90.2% | 112% | 102% | 71.8% | – |
| Cc1ccc2c(n1)C(=O)C(Cl)=C(Nc1ccc(C)c(C)c1)C2=O | 28.1% | 11.1% | 67.2% | – | -29% (active) | 99.1% | 32.8% | 63.1% | -45.5% (active) | -21.4% (active) |
| CCCCc1nc2c(N)nc3ccccc3c2n1Cc1ccc(OC)cc1 | 46.2% | 34.1% | 67.4% | – | 58.1% | 74.8% | 79.8% | 59.2% | 56.8% | – |
| O=C(CSc1nnc(-c2ccc(Cl)cc2)n1-c1ccccc1)Nc1cccc(F)c1 | 37.2% | 40.5% | 35.7% | – | -46.4% (active) | 78.6% | 28% | 37% | 20.3% | 51.9% |
| C[C@H](Nc1ncnc2ccc(-c3cnc(Cl)c(NS(C)(=O)=O)c3)cc12)c1ccccc1 | -20.1% (active) | -7.72% (active) | -26.3% (active) | – | 0.576% (active) | -65.5% (active) | -20% (active) | 7.69% (active) | -28.8% (active) | -65.9% (active) |
